Assay outcomes deposited in PubChem by Sanford-Burnham Center for Chemical Genomics.
CYP2C9 inh – inhibitors of human CYP2C9 | P11712 | CYP2C9 Supersomes, luciferin-H conversion, luminescence | inhibition, % at 5 µM | 96,000 tested, 20% active;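 active = blocking of liver enzyme CYP2C9 beyond about 50% at 5 µM, limit read from the data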
CYP2C19 act – increases human CYP2C19 enzyme activity. AID 1025. 96,000 tested, under 10 active. activation factor at 5 µM. recombinant CYP2C19, luciferin-H EGE luminescence; active compounds read high; 0 = fully inhibited enzyme, 1 = untreated enzyme;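 active = activation factor of at least 2 at 5 µM in the primary screen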
CYP2C9 act – CYP2C9 (human) activation; recombinant CYP2C9, luciferin-H conversion, luminescence; active compounds read high; factor 1 = untreated enzyme, 0 = blocked; AID 1024; activation factor at 5 µM; P11712; 96,000 tested, 1.4% active;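 active = activation factor of 2 or more for CYP2C9 at a 5 µM dose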
CD11b adhes enh – CD11b/CD18-fibrinogen binding enhancement. P05107+P11215. K562 CD11b/CD18 adhesion to fibrinogen, ATPlite luminescence. activation, % at 10 µM. 93,000 tested, 0.07% active. AID 1499;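 active = 10 µM primary screen giving 50% or more activity, confirmed by 40% or more on retest at that dose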
Target sequence (P05107 whole entry, looked up, other chains not shown): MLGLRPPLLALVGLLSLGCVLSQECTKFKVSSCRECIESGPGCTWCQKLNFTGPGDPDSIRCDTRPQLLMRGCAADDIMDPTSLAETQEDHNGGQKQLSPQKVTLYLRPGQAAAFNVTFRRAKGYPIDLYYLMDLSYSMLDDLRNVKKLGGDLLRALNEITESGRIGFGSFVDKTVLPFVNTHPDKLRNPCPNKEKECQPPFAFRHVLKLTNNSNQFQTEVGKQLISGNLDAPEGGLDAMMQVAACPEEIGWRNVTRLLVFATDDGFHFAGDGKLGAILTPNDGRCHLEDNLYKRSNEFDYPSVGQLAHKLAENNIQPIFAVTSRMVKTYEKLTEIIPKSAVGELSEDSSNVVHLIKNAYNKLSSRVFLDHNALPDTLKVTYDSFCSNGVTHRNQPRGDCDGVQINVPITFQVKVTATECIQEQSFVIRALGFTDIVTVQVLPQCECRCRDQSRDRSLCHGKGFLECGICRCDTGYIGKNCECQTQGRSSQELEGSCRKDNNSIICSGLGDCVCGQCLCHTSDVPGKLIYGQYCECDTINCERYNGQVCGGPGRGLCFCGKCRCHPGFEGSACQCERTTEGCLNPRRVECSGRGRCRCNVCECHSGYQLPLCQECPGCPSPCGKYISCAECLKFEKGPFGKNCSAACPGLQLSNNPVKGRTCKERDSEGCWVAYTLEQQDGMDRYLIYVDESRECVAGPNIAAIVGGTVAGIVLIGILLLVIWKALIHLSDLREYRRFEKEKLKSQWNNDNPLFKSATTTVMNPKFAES
CYP2C19 inhib – inhibitors of human CYP2C19; 96,000 tested, 21% active; AID 778; CYP2C19 Supersomes, luciferin-H EGE luminescence, 30 min; P33261; inhibition, % at 5 µM;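 active = CYP2C19 inhibition above a set limit at 5 µM in the primary screen, cut at about 50% in these data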
CD11b adhes inh – CD11b/CD18-fibrinogen binding inhibition; P05107+P11215; K562 CD11b/CD18 adhesion to fibrinogen, ATPlite luminescence; Mn2+ added to activate the integrin; inhibition, % at 10 µM; 93,000 tested, 0.54% active;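 active = primary inhibition of 50% or more at 10 µM, then 40% or more on retest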
Of the large screens only hits and unclear results are named; the others gave an inactive call. Only some compounds are listed: those with a hit (about 28% of all), similar ones and a draw of the others.

Cn1c(-c2ccc(F)cc2)cnc1NCc1cccc(F)c1	CYP2C19 inhib 53
CCOC(=O)N1CCC(NC(=O)CCc2nc(-c3ccccc3F)no2)CC1	CYP2C9 inh 59, CYP2C19 inhib 60
COc1ccc(C(=O)NCCSCc2ccco2)cc1OC	none
Cc1cccc(C)c1Oc1nc(-c2ccccc2)ncc1S(=O)(=O)c1ccccc1	CYP2C9 inh 85
COCc1nnc(NC(=O)c2ccc(S(=O)(=O)N(C)c3ccccc3)cc2)o1	CYP2C9 inh 77
O=S(=O)(NCC1CCCO1)c1cc(Cl)ccc1Br (stereo not drawn)	none
COc1ccc(C)cc1S(=O)(=O)N(C)CC(=O)Nc1ccc2c(c1)OCO2	CYP2C9 inh 86, CYP2C19 inhib 58 (no result: CD11b adhes enh, CD11b adhes inh)
Cc1cccc(CCNS(=O)(=O)c2ccc3c(c2)oc(=O)n3C)c1	CYP2C19 inhib 89 (no result: CD11b adhes enh, CD11b adhes inh)
N#Cc1nc(-c2ccc(Cl)cc2)oc1NCc1cccc2c1OCO2	CYP2C9 inh 94.1
C1=CC2CC1CC2CN1CCN(Cc2ccccc2)CC1 (stereo not drawn)	CYP2C19 inhib 53
Cc1cc(NC(=O)Cc2csc(-c3ccccc3)n2)ccc1Br	none (no result: CYP2C9 inh, CYP2C19 act, CYP2C9 act, CYP2C19 inhib)
CCC(CC)C(=O)Nc1ccccc1NC(C)=O	none
O=C(c1ccc([N+](=O)[O-])cc1)N(Cc1ccc(Cl)cc1)N1C(=O)CCCC1=O	CYP2C19 inhib 51
COC(=O)c1ccc(COc2ncnc3c(Cl)cc(Cl)cc23)o1	CYP2C9 inh 62
COc1ccc(CNc2oc(-c3ccccc3)nc2C#N)cc1	CYP2C9 inh 83.6
CCNC(=O)N(C(=O)NCC)n1c(C)nnc1C	none
Cc1c(N=Cc2c(O)n(Cc3ccco3)c(=O)c3ccccc23)c(=O)n(-c2ccccc2)n1C	CYP2C9 inh 81, CYP2C19 inhib 56
CC(=O)Nc1ccccc1OCc1nnc(-c2cccs2)o1	none
COc1ccccc1N1CCN(C(=O)CCCCn2c(=O)[nH]c3ccsc3c2=O)CC1	none
CC(C)NC(=O)COc1ccc(Cl)cc1Cl	none
Cc1ccccc1C(=O)c1c[nH]c(C(=O)NCc2cccs2)c1	none
COc1ccc(CN(C(=O)c2ccco2)c2ccc(Br)cc2)cc1OC	CYP2C9 inh 89, CYP2C19 inhib 80
O=C(O)c1ccc(Cl)c(S(=O)(=O)NCC2CCCO2)c1 (stereo not drawn)	none
COc1ccc(-c2nc(C#N)c(NCc3ccccc3Cl)o2)cc1	none
O=C(CCCc1c[nH]c2ccccc12)NCc1ccc2c(c1)OCO2	CYP2C9 inh 50.6, CYP2C19 inhib 83.1
Cc1cccc(C(C)(C)C)c1OCCCCN1CCCC1	none
O=C(NCCCN1CCCC1=O)c1csc2ccccc12	none
COc1cccc(Nc2nc(-c3sc(NC(=O)c4ccco4)nc3C)cs2)c1	CYP2C9 inh 72 (no result: CD11b adhes enh, CD11b adhes inh)
CC1(C)SC(=S)N(Cc2ccc3c(c2)OCO3)C1N(O)C(=O)NC1CCCCC1 (stereo not drawn)	CYP2C9 inh 72
C=CCn1c(SCC(=O)Nc2c(C)cccc2C)nnc1-c1ccncc1	CYP2C19 inhib 71.8
Cc1cc(=O)n2nc(N3CCC(C(=O)NCc4cccnc4)CC3)sc2n1	none
CCOc1ccc(C2CC(c3cccc(C)c3)n3ncnc3N2)cc1 (stereo not drawn)	CYP2C9 inh 54.4, CYP2C19 inhib 84.8
Cc1ccnc(NS(=O)(=O)c2ccc(NC(=O)C34CC5CC(C)(CC(C)(C5)C3)C4)cc2)n1	CYP2C9 inh 58
c1ccc(CNc2nc3ccccc3[nH]2)cc1	none
O=C(NCc1ccco1)c1cc(C(=O)C2CCCCC2)c[nH]1	none (no result: CD11b adhes enh, CD11b adhes inh)
O=C(NCC1COc2ccccc2O1)C1C2C=CC3(CN(Cc4ccccc4Cl)C(=O)C13)O2 (stereo not drawn)	none (no result: CD11b adhes enh, CD11b adhes inh)
Cn1c(Cc2cccs2)nnc1SCc1nc2ccccc2[nH]1	CYP2C19 inhib 58.7
COc1cccc(NC(=O)Cn2c(=O)n(CC3CCCO3)c(=O)c3ccccc32)c1 (stereo not drawn)	CYP2C19 inhib 63
Fc1ccccc1CSc1nnc(-c2ccccc2)o1	CYP2C9 inh 76.7, CYP2C19 inhib 87.3
COc1ccc(N=c2oc3cc(O)ccc3cc2C(=O)NCC2CCCO2)cc1 (stereo not drawn)	CYP2C9 inh 52
O=C(CCN1CCc2ccccc2C1)Nc1ccccc1	CYP2C9 inh 60, CYP2C19 inhib 91
CCCn1nnnc1NCc1cccn1C	none
CCC(=O)Nc1ccccc1C(=O)OCC(=O)c1cccc2ccccc12	CYP2C9 inh 73
COc1ccc2nc(NCCO)[nH]c2c1	none
Cc1cc(C)n(S(=O)(=O)c2cccc(Cl)c2Cl)n1	CYP2C19 inhib 54
Cc1cc(C)cc(OCCCOc2cccc3cccnc23)c1	CYP2C19 inhib 87
COC(=O)c1ccccc1NC(=O)CSc1nnc(-c2cccc(NC(C)=O)c2)n1C	CYP2C19 inhib 94
CC(=O)OC1(C(F)(F)F)Oc2ccccc2NC1=O (stereo not drawn)	CYP2C19 inhib 53.2
Cc1ccc(-n2c(Cc3cccs3)nnc2SCC(N)=O)cc1	CYP2C19 inhib 56
Cc1cccc(N2CCN(C(=O)CCCSc3nc4ccccc4[nH]3)CC2)c1C	none
N/C(Cc1ccc(Cl)cc1)=N\OC(=O)c1ccccc1	CYP2C9 inh 63, CYP2C19 inhib 66
CN1OC(CC(=O)O)N(c2ccc(Cl)cc2)C1=O (stereo not drawn)	none
CCC(C)c1ccc(NC(=S)NCc2cccs2)cc1 (stereo not drawn)	CYP2C19 inhib 58
Cc1ccc(-c2nnc(N3CCCCC3)c3ccccc23)cc1S(=O)(=O)N1CCN(C)CC1	CYP2C9 inh 58 (no result: CD11b adhes enh, CD11b adhes inh)
CCOc1cccc(CNCCO)c1OCc1ccc(Cl)cc1Cl	none (no result: CYP2C9 inh, CYP2C19 act, CYP2C9 act, CYP2C19 inhib)
Cc1occc1-c1nnc(SCC(=O)c2ccc(F)cc2)o1	CYP2C19 inhib 84
C=CCN(CC=C)C(=O)C1CC(=O)N(c2ccc(Br)cc2)C1 (stereo not drawn)	CYP2C19 inhib 63
Nn1c(SCC(=O)N2CCCc3ccccc32)nnc1-c1ccc(Cl)cc1	none
NC(=O)c1ccc([N+](=O)[O-])cc1SCc1ccccc1	none
Cc1cccn2c(=O)c(/C=C(\C#N)S(=O)(=O)c3ccccc3)c(N3CCN(C)CC3)nc12	CYP2C9 inh 75
CCc1ccc(OCC(=O)NC(=S)Nc2ccc(S(=O)(=O)NC3CCCCC3)cc2)cc1	CYP2C9 inh 74
O=C1C2C(C(=O)N1Cc1ccco1)C1C=CC2C12CC2 (stereo not drawn)	none
COc1cc(C(=S)N2CCOCC2)cc(OC)c1OS(=O)(=O)c1ccc(NC(C)=O)cc1	CYP2C19 inhib 58
COc1ccc(CCNC(=O)CCC(=O)N2CCN(S(=O)(=O)c3ccccc3)CC2)cc1OC	none
